PubChem BioAssay (NCATS)
Results filed as inconclusive are left out. The list shows a part of the results. Activity calls are given as the source filed them. Unless noted, calls come from the whole dose curve; as a rule, active = well fitted curve in the direction sought with a large enough effect; inconclusive = small, poorly fitted or top-dose-only effect, or another doubt; inactive = no such curve, though single readings can be large; an effect the other way counts as inactive or inconclusive.

Assays:
[1] = qHTS Assay for Modulators of Human Peripheral Myelin Protein 22 (PMP22) Expression/Activity (AID 1967; active = well fitted curve in the direction sought with a large enough effect in the signal ratio; the % refers to the signal ratio)
Procedure, shortened: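 MSC80 mouse Schwann cells stably carrying Pmp22 promoter–green click beetle luciferase plus EF-alpha–red luciferase control were dosed for 24h at 37 °C. Dual-colour luminescence was filter-overlap corrected; %Activity came from green/red ratio versus untreated cells.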

[2] = molecular target: ATP-dependent DNA helicase Q1 (Homo sapiens) (UniProt P46063); assay: qHTS Validation Assay for Inhibitors of RecQ-Like Dna Helicase 1 (RECQ1) (AID 2353)
Procedure, shortened: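 RECQ1T1 50 nM; forked duplex (20 bp + 30-nt ss tails) 200 nM, ATP 2 mM final; pH 8.0, 2 mM MgCl2, 2.5 ug/ml poly(dI-dC); 15 min compound preincubation; discontinuous kinetic read over 2 h at RT.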

[3] = Cytometric Cell-Based qHTS for Inhibitors of the mTORC1 Signaling Pathway in MEF (Tsc2-/-, p53-/-) Cells (AID 2660);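 note: percent of cells above a phospho-rpS6 to PI ratio cutoff in each well; series mostly up to about 38 µM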
Procedure, shortened: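 Tsc2-/-, p53-/- MEFs (empty vector) exposed to compound 24 h at 37 C, fixed, stained with Alexa-488 anti-phospho-rpS6 Ser235/236 and propidium iodide. Acumen laser scanning; phospho-S6/PI ratio thresholded against 7.5 nM rapamycin, reported as % positive cells.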

[4] = High Content Imaging Cell-Based qHTS for Inhibitors of the mTORC1 Signaling Pathway in MEF (Tsc2-/-, p53-/-) Cells (AID 2666);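 note: percent of cells scored positive for phospho-rpS6 Ser235/236 immunostaining by imaging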
Procedure, shortened: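 Tsc2-/-, p53-/- MEFs (empty-vector stable) grown in DMEM + 10% FBS were exposed to compounds for 24 hrs at 37 degree Celsius, fixed, and stained with Alexa-488 anti-phospho-rpS6 Ser235/236 plus Hoechst. Imaging gave the percentage of positive cells per well.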

[5] = High Content Imaging Cell-Based qHTS for Inhibitors of the mTORC1 Signaling Pathway in MEF Cells (AID 2667);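 note: Tsc2-/- p53-/- MEFs stably re-expressing wild-type Tsc2 exposed 24 h; series mostly up to about 38 µM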
Procedure, shortened: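 Tsc2-/-, p53-/- MEFs stably re-expressing WT Tsc2, grown in DMEM + 10% FBS, were treated with compounds for 24 hrs at 37 degree Celsius, fixed, and stained with Alexa-488 phospho-rpS6 Ser235/236 antibody plus Hoechst; results given as % positive cells.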

[6] = Validation screen for small molecules that induce DNA re-replication in MCF 10A normal breast cells (AID 463097); note: nearly all actives have a fitted effect of over 60% in size; note: potency is the fitted concentration of half-maximal effect
Procedure, shortened: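 Readout: Hoechst nuclear fluorescence intensity, 405 ex / 500-530 em, by scanning plate imager; re-replication scored as increase in nuclei with elevated DNA content. Cells exposed to compound 48 hr, 37 C, 5% CO2 beforehand.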

[7] = molecular target: Ubiquitin carboxyl-terminal hydrolase 2 (Homo sapiens) (UniProt O75604); assay: qHTS Validation Assay for Inhibitors of Ubiquitin-specific Protease USP2a Using CHOP2 as the Reporter (AID 463106)
Sequence of Ubiquitin carboxyl-terminal hydrolase 2 (Homo sapiens) (O75604 whole entry, looked up): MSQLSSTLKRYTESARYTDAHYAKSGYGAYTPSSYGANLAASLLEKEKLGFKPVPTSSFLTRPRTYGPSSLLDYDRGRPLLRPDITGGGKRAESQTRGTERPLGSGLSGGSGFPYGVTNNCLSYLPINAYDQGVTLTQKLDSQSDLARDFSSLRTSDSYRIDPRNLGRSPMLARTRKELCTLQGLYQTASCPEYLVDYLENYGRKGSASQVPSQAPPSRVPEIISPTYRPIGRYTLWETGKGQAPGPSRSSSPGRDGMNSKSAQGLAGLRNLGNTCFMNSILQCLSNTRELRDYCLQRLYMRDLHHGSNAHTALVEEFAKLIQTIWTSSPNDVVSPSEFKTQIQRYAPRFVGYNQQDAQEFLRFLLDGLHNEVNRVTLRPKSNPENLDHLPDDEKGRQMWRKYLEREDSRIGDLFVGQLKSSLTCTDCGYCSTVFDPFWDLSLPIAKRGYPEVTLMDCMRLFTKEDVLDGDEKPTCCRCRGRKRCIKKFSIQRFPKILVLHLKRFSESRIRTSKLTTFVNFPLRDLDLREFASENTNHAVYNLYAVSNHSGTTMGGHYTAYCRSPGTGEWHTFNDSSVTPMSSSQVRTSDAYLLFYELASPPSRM
Procedure, shortened: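 Readout was coupled fluorescence (Ex 485/Em 531 nm), read 60 min after adding 25 nM final Ub-CHOP2 and 25 nM reporter substrate. Beforehand, 10 nM final USP2 core had 30 min at RT with compound in pH 8.0 buffer. Curves were fitted after normalization to NEM and flagged for artifacts using time-zero reads.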

[8] = molecular target: Tumor susceptibility gene 101 protein (Homo sapiens) (UniProt Q99816); assay: qHTS Validation Assay for Iinhibitors of HIV-1 Budding by Blocking the Interaction of PTAP/TSG101 (AID 485342; calls by dose curve)
Sequence of Tumor susceptibility gene 101 protein (Homo sapiens) (Q99816 whole entry, looked up, the tested form may be a part): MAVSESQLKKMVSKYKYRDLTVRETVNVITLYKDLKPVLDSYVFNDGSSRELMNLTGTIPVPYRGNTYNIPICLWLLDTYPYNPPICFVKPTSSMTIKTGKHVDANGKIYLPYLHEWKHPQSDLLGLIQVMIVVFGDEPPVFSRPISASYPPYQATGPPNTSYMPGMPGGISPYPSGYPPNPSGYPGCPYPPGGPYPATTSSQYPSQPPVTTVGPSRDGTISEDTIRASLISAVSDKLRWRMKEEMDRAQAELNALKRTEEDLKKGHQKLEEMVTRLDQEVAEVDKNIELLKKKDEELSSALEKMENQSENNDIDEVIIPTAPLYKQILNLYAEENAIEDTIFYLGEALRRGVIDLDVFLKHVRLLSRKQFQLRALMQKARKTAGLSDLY
Procedure, shortened: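 Tsg101 binding domain (10 uM final) in pH 7.5 HEPES/NaCl/Tween 20/EDTA/TCEP buffer was mixed with pin-transferred compounds, then FITC-labeled PTAP peptide (50 nM final) was added; after 20 min at r.t., fluorescence polarization was read.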

[9] = molecular target: Beta-2 adrenergic receptor (Homo sapiens) (UniProt P07550); assay: qHTS validation assay of beta-arrestin-biased ligands of beta2-adrenergic receptor (AID 485366)
Sequence of Beta-2 adrenergic receptor (Homo sapiens) (P07550 whole entry, looked up): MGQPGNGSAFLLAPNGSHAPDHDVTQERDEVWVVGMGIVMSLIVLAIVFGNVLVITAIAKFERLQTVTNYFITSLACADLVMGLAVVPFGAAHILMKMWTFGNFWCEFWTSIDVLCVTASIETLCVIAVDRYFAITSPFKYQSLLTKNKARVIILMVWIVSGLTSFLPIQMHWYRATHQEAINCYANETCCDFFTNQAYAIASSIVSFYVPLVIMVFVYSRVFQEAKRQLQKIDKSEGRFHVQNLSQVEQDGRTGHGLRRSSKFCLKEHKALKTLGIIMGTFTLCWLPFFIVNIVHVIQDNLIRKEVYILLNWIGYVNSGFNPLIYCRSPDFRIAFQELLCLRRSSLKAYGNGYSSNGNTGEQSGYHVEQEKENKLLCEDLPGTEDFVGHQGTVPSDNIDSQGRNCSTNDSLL
Procedure, shortened: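 qHTS, Tango cells, 1500 cells/well, DMEM + 1% FBS. Cpd 18 hr at 37 degrees C. Luciferin/ATP/CoA detection mix, 15 min RT, luminescence read. %Activity from corrected signal; CRC fit, curve class.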

[10] = molecular target: ATP-dependent 6-phosphofructokinase (Trypanosoma brucei brucei) (UniProt O15648); assay: qHTS Validation Assay to Find Inhibitors of T. brucei phosphofructokinase (AID 485368)
Sequence of ATP-dependent 6-phosphofructokinase (Trypanosoma brucei brucei) (O15648 whole entry, looked up): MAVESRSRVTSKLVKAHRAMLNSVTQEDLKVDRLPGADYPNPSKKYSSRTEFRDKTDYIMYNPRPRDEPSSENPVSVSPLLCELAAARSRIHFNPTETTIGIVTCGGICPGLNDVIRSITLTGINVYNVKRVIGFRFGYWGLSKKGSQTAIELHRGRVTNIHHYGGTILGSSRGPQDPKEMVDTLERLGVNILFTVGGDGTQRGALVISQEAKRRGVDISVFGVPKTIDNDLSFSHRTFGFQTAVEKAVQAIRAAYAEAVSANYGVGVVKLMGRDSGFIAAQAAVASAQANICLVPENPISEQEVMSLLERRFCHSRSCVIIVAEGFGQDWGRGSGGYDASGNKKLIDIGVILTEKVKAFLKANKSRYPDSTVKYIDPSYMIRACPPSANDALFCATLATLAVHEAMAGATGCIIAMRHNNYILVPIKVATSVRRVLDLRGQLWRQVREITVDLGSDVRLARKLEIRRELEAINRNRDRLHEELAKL
Procedure, shortened: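 Luminescent ADP detection measures PFK turnover of fructose-6-phosphate (0.5 mM) with ATP (0.1 mM) at pH 8.0. Reaction runs 45 min at room temperature with 1.25 nM enzyme; inhibitors tested as titrations up to 57 uM.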

[11] = Quantitative high throughput screen for delayed death inhibitors of the malarial parasite plastid, 96 hour incubation (AID 488745); note: nearly all actives have a fitted effect of over 70% in size; note: potency is the fitted concentration of half-maximal effect
Procedure, shortened: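 Readout is firefly luciferase luminescence from an integrated reporter in P. falciparum; lower signal marks inhibited growth. Cultures at 2% hematocrit and 0.1% parasitemia were treated with compound across two generations (96 h, 37 C, 5% CO2).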

[12] = Quantitative high throughput screen for delayed death inhibitors of the malarial parasite plastid, 48 hour incubation (AID 488752); note: nearly all actives have a fitted effect of over 65% in size; note: potency is the fitted concentration of half-maximal effect
Procedure, shortened: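 First, compound was pinned into RPMI 1640 medium containing 0.5% Albumax. Next, reporter-parasite-infected erythrocytes were added to 2% hematocrit and 0.1% parasitemia. After 48 h at 37 C under 5% CO2, luciferase detection reagent was added and luminescence read.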

[13] = molecular target: RecQ-like DNA helicase BLM (Homo sapiens) (UniProt P54132); assay: qHTS Validation Assay for Inhibitors of Bloom's syndrome helicase (BLM) (AID 2364)
Sequence of RecQ-like DNA helicase BLM (Homo sapiens) (P54132 whole entry, looked up): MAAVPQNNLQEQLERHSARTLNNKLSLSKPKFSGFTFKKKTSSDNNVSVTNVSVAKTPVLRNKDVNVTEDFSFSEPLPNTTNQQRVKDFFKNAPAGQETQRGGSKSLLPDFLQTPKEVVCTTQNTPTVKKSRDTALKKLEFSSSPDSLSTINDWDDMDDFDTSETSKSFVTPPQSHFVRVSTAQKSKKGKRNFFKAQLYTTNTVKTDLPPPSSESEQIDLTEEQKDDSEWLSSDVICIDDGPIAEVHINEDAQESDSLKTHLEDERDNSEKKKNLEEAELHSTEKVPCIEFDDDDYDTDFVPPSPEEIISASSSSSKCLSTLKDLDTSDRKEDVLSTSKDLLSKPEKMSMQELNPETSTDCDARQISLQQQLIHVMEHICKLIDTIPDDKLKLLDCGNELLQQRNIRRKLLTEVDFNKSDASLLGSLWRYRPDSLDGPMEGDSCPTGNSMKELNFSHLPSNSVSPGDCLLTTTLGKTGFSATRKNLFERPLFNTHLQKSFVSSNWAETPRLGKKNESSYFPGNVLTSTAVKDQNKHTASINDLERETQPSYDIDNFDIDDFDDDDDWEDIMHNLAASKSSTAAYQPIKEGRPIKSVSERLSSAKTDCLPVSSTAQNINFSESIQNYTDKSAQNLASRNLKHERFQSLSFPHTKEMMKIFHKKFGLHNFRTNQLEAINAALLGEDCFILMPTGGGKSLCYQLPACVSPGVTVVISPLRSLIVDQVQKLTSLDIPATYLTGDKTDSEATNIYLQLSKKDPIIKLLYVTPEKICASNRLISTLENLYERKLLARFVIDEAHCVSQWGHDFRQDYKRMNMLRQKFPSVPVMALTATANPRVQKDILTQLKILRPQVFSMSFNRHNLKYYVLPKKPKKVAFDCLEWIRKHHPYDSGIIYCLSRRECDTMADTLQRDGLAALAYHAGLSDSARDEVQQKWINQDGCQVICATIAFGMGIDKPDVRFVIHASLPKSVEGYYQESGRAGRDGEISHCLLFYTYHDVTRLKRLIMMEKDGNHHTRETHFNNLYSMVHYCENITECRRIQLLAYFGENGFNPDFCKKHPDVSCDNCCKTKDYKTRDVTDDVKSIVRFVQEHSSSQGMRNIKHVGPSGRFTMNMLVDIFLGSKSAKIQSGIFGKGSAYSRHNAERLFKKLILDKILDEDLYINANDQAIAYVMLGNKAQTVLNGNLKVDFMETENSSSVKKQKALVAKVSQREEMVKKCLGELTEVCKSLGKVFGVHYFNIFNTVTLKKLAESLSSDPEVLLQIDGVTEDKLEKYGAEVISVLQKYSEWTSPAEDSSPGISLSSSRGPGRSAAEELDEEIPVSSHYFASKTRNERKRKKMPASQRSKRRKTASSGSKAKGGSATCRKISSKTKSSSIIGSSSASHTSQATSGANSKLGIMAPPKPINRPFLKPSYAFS
Procedure, shortened: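 Forked 20-bp duplex substrate (200 nM, TAMRA/BHQ-2) plus 2 mM ATP added after 15 min compound preincubation with 50 nM enzyme, pH 8.0, poly(dI-dC) 2.5 ug/ml. Strand separation followed by fluorescence (525/598 nm) over 2 h, normalized to enzyme-free and DMSO controls.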

[14] = molecular target: Endonuclease 4 (Escherichia coli (strain K12)) (UniProt P0A6C1); assay: Counterscreen for APE1 Inhibitors: qHTS Assay for Inhibitors of Endonuclease IV (AID 2565); note: potency is the fitted concentration of half-maximal effect
Procedure, shortened: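 Incision of a double-stranded 50 nM TAMRA/BHQ-2 abasic substrate was followed kinetically (525/598 nm, reads every 60 s) after 15 min enzyme–compound preincubation with 2 nM EndoIV in pH 7.5 Tris buffer with MgCl2, DTT and Tween-20; concentration-response format.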

[15] = molecular target: DNA repair nuclease/redox regulator APEX1 (Homo sapiens) (UniProt P27695); assay: Confirmation qHTS Assay for Inhibitors of the Human Apurinic/apyrimidinic Endonuclease 1 (APE1) (AID 2572); note: potency is the fitted concentration of half-maximal effect; nearly all actives have a fitted effect of over 30% in size
Procedure, shortened: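 Double-stranded THF abasic-site substrate (50 nM final), 5'-TAMRA/3'-BHQ-2; APE1 incision raises fluorescence. Enzyme preincubated with compound 15 min at room temperature before substrate; kinetic read Ex 525/Em 598 nm, signal difference between third and first reads.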

[16] = Cytometry Cell-Based qHTS for Inhibitors of the mTORC1 Signaling Pathway in MEF cells (AID 2668);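 note: Tsc2-/- p53-/- mouse embryonic fibroblasts stably re-expressing wild-type Tsc2; percent cells positive for phospho-rpS6 Ser235/236 relative to propidium iodide stain; series mostly up to about 38 µM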
Procedure, shortened: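 WT MEFs (Tsc2-/-, p53-/- stably re-expressing WT Tsc2) in DMEM + 10% FBS received compounds 24 hrs after plating, for 24 hrs at 37 degree Celsius. Fixed cells stained with Alexa-488 anti-phospho-rpS6 Ser235/236 and propidium iodide; laser-scanning cytometry read-out.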

[17] = molecular target: DNA polymerase III PolC-type (Bacillus subtilis (strain 168)) (UniProt P13267); assay: qHTS Validation Assay for the Inhibitors of DNA Replication in Gram-Positive Bacteria (AID 485295); note: potency is the fitted concentration of half-maximal effect
Sequence of DNA polymerase III PolC-type (Bacillus subtilis (strain 168)) (P13267 whole entry, looked up): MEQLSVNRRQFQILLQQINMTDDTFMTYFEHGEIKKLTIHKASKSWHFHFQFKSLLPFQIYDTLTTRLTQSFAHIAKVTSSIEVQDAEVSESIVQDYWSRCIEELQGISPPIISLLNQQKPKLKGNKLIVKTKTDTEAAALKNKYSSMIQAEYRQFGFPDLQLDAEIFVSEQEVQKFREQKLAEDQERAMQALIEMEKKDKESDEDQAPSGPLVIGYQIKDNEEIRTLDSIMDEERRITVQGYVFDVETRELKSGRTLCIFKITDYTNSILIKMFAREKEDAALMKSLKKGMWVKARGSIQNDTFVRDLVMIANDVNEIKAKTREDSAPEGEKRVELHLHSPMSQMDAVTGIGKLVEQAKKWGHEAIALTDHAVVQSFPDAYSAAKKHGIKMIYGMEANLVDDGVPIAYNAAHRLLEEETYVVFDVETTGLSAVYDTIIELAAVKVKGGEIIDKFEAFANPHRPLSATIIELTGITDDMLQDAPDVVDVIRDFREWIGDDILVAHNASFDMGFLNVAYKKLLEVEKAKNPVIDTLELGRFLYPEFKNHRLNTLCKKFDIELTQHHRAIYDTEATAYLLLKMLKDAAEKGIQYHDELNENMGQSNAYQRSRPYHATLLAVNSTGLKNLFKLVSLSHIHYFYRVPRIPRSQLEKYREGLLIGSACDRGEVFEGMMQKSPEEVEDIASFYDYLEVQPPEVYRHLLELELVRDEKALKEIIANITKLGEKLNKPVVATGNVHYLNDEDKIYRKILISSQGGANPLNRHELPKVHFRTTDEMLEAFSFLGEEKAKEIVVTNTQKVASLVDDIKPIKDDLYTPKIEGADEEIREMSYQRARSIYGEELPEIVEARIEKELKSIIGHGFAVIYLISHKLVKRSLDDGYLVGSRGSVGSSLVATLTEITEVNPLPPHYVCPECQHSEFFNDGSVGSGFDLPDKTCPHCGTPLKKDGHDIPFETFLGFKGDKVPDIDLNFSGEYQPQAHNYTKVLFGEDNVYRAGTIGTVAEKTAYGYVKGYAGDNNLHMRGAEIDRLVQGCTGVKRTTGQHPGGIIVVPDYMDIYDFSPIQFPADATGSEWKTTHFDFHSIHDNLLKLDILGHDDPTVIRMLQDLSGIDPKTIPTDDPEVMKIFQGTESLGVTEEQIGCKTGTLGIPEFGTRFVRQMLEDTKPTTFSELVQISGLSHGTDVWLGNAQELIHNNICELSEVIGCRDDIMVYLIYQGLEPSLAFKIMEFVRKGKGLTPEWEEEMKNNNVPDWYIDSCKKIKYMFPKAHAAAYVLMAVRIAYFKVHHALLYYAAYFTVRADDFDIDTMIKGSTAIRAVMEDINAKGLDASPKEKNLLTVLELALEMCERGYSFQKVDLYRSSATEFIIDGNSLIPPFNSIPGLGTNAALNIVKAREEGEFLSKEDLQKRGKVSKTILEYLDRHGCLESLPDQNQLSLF
Procedure, shortened: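 Reconstituted B. subtilis holoenzyme (Pol III, beta clamp, SSB, primase) was preincubated with compound at room temperature, then given single-stranded circular M13Gori plus dNTPs and NTPs. EDTA-containing PicoGreen stopped the reaction, and dsDNA product was read by fluorescence.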

[18] = qHTS Validation Assay to Find Inhibitors of Chronic Active B-Cell Receptor Signaling (AID 485345; active = well fitted curve in the direction sought with a large enough effect in the main read-out, with a control signal flat, not every such curve was filed as active)
Procedure, shortened: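 Read-out: ratio of filter-corrected green (IkappaBalpha fusion) to red (native) luciferase signal in doxycycline-induced TMD8 cells after 4 h at 37C. Titration spanned 46 uM–3 nM; Data were normalised to basal cells and 10 uM MG-132 wells.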

[19] = molecular target: Ferritin light chain (Equus caballus) (UniProt P02791); assay: qHTS Validation Assay for Identification of Novel General Anesthetics (AID 2323); note: series mostly up to about 77 µM
Sequence of Ferritin light chain (Equus caballus) (P02791 2-175 limits assumed): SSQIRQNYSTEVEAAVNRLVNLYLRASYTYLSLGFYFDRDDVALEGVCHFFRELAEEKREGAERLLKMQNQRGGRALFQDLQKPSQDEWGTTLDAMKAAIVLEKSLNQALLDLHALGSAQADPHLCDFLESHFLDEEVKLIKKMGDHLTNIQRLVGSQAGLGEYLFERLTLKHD
Procedure, shortened: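 Competitive displacement of profluorescent 1-aminoanthracene (1-AMA, 50% saturated solution in PBS) from 10 uM horse-spleen apoferritin. Compounds incubated 10 min at room temperature; fluorescence read at 380 nm excitation/535 nm emission, normalized to free 1-AMA and complex, fitted with four-parameter Hill equation.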

[20] = qHTS Assay for Identification of Small Molecule Inducers of Hypoxia Response (AID 2120; active = well fitted curve in the direction sought with a large enough effect in the signal ratio, with a control signal flat, not every such curve was filed as active; the % refers to the signal ratio)
Procedure, shortened: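 Cell-based qHTS for reporter induction: hypoxia response element controlled beta-lactamase in ME-180 cells. Compounds incubated 17 h at 37 degrees C; activity from blue/green (460/530 nm) ratio, inducers ranked by AC50.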

Measured: Potency

CCCCCCCCCCCCCCCCCC(=O)NCC(COP(=O)([O-])OCC[N+](C)(C)C)OCC (stereo not drawn)
active: [6] 1.12 µM
not listed: [13] | [14] | [15] | [16] | [17] | [18] | [19] | [20]
inactive: all other assays above

C[N+](C)(CCCCCC[N+](C)(C)CCCN1C(=O)c2cccc3cccc(c23)C1=O)CCCN1C(=O)c2cccc3cccc(c23)C1=O
active: [14] 3.55 µM | [15] 4.47 µM | [17] 10.6 µM | [11] 0.928 µM | [12] 0.294 µM
not listed: [2] | [7] | [8] | [10] | [19] | [20]
inactive: all other assays above

O=S(=O)(c1cccc2c(I)cccc12)N1CCCNCC1
inactive: [19] | [2] | [13] | [3] | [4] | [7] | [17] | [9] | [11] | [12]

Brc1c(Br)c(Br)c2n[nH]nc2c1Br
inactive: [1] | [4] | [5] | [16] | [17] | [8] | [9] | [11] | [12]

NCCO
inactive: [20]

CCCCCCCCCCCCCCCCCCNC(=O)OCC(COP(=O)([O-])OCC[n+]1ccsc1)OC (stereo not drawn)
inactive: [1] | [5] | [16] | [17] | [8] | [18] | [9] | [11] | [12]

O=C(O)c1cc(O)c(O)c(O)c1
inactive: [20]

O=c1cc(-c2ccccc2)oc2ccccc12
inactive: [20]

Fc1ccc(C(OCCCc2cnc[nH]2)c2ccc(F)cc2)cc1
active: [11] 2.62 µM | [12] 6.57 µM
inactive: [2] | [3] | [4] | [5] | [16] | [6] | [7] | [17] | [9]

Cn1cc(C2=C(c3ccc(Cl)cc3Cl)C(=O)NC2=O)c2ccccc21
inactive: [13] | [4] | [5] | [16] | [17] | [8] | [9] | [10] | [11] | [12]

O=C(Nc1ccccc1)c1cc([N+](=O)[O-])ccc1Cl
inactive: [2] | [13] | [3] | [4] | [5] | [6] | [7] | [17] | [8] | [9] | [10]

O=c1[nH]c2ccccc2n1CCCN1CCN(C(c2ccccc2)c2ccccc2)CC1
inactive: [2] | [6] | [11] | [12]
